PK Bst: Pyruvate Kinase | purified pyruvate kinase, luminescence ATP production; ribose 5-phosphate activator present at AC10 | Potency, µM | hit rate 1.2% among 51,000 | AID 361, 2006; in the data active means potency below about 11 µM; inconclusive means mostly about 12 µM to 25 µM;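 the screen sought inhibitors and activators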;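 further: scaled between full activation by ribose 5 phosphate and full inhibition by luteolin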
GBA activity: Glucocerebrosidase; Lysosomal acid glucosylceramidase (Homo sapiens), P04062; purified enzyme, resorufin glucoside fluorescence (screen aimed at inhibitors), 20 min; Potency, µM; hit rate 1.1% among 48,000; in the data active means potency below about 15 µM; inconclusive means mostly about 16 µM to 33 µM;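 further: the screen sought inhibitors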
Target sequence (P04062 whole entry, looked up): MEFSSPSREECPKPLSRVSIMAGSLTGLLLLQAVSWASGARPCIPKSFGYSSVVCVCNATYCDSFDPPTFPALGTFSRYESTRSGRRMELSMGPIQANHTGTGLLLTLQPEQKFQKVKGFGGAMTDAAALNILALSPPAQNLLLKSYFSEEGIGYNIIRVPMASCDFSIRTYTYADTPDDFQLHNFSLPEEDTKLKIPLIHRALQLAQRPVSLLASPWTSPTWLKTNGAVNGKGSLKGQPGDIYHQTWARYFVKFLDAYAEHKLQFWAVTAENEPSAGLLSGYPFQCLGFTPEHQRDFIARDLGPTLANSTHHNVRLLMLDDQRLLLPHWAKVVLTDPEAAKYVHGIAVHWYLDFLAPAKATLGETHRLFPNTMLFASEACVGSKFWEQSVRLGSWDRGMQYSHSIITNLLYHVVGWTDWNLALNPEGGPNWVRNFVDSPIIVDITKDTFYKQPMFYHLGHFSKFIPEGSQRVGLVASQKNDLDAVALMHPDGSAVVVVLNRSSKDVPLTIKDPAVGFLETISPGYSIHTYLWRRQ
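Wild-type enzyme at 0.2 nM final in 50mM citric acid/KH2PO4, 10mM sodium taurocholate, 0.01% tween-20, pH 5.9, with resorufin beta-D-glucopyranoside at 30 uM final. Compounds titrated, 20 min at RT, red fluorescence read; AC50 from titration.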
FLuc inh: qHTS Assay for Inhibitors of Firefly Luciferase; hit rate 2.2% among 72,000; Luciferin 4-monooxygenase (Photinus pyralis), P08659; purified firefly luciferase, luminescence, 8 min; Potency, µM (titrated, usually from 57.1 µM), without a hit: at the top dose activity change, negative = inhibition, hits mostly inhibitors; active means well fitted inhibition curve with a large enough effect; inconclusive means small, poorly fitted or top-dose-only effect; further: on the % scale 0 is the no-effect control and ±100 the full control effect; nearly all actives have a fitted effect of over 40% in size
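Inhibition of light generation by firefly luciferase from ATP and luciferin was profiled with concentration-response curves per sample, ATP held at 10 uM within the enzyme's linear range. Plates were read by luminescence after an 8-minute ambient incubation.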
* marks the source's active call; other numbers are inactive results; i = inactive; ? = inconclusive; nt = no result shown; [ ] = dose if it differs, or a comment. The list is not random: actives were taken first. Their share in the collection is about 3.2%. Potency means the concentration at half of the fitted maximal effect.

SMILES | PK Bst | GBA activity | FLuc inh
Cc1c(C(=O)O)nc(/C=C\C(=O)O)[nH]c1=O | nt | nt | 0.6%[11.4 µM]
Cc1cc(NC(=O)CSc2cn(CCNC(=O)c3ccc(Cl)cc3)c3ccccc23)no1 | nt | nt | -1.9%
COc1ccccc1-c1nc(C#N)c(N2CCN(Cc3ccccc3)CC2)o1 | >57 | 12* | -4.3%
CN(C)CCNS(=O)(=O)c1ccc(Cl)cc1 | >57 | >76.9 | -0.6%
C=C[C@@]1(C)C=C2CC[C@@H]3[C@](C)(CCC[C@@]3(C)C(=O)O)[C@H]2CC1 | nt | nt | 4.0%[11.4 µM]
CCCC(=O)Nc1cccc(NC(=O)c2ccc3c(c2)OCO3)c1 | >57 | nt | -28.2%
CCOCC(=O)Nc1ccc(-c2cn3cccnc3n2)cc1 | >57 | >76.9 | -6.1%
O=C(O)CCC/C=C\C[C@@H]1CO[C@H](C(F)(F)F)O[C@@H]1c1ccccc1O | nt | nt | 2.9%
O=C(Oc1ccc(-c2cnc3ccccc3n2)cc1)c1ccco1 | nt | nt | 5.01µM*
COc1ccc(C(=O)N2CCC3(CCCN(C(=O)Nc4cccc(C#N)c4)C3)CC2)cc1 | nt | nt | -2.8%[11.4 µM]
O=C(NC1=NCCS1)c1cccs1 | >57 | >76.9 | -0.2%
CCCCCn1c(N)c(C#N)c2nc3ccccc3nc21 | >57 | 2.68* | 3.4%
NC(=O)C1CCN(c2nc(-c3ccccc3)nc3c2oc2ccccc23)CC1 | >57 | 8.27* | -1.2%
CC[C@@H]1CN2CCc3cc(OC)c(OC)cc3[C@H]2C[C@@H]1C[C@@H]1NCCc2cc(OC)c(OC)cc21 | nt | nt | -1.6%
O=C(Nc1ccc2nn(-c3ccccc3)nc2c1)c1ccc2c(c1)OCO2 | >57 | >76.9 | -0.4%
Cc1ccc(-c2cc(C(F)(F)F)n3ncc(C(=O)N4CCN(C)CC4)c3n2)cc1 | nt | nt | -1.0%
Cn1cccc1C(=O)N1CCC2(CCN(C(=O)Nc3cccc(C#N)c3)CC2)CC1 | nt | nt | 0.5%[11.4 µM]
COC(=O)[C@@H](NC(=O)c1cc(-c2ccccc2)nc2ccccc12)c1ccccc1 | nt | nt | 1.8%
CCN1CCC[C@@H]1CNC(=O)c1c(O)c(Cl)cc(Cl)c1OC | nt | nt | 1.3%
CC(=O)Nc1ccc(N/C=C/C(=O)c2ccco2)cc1 | i | >76.9 | 25.1µM*
c1ccc(-c2ccccc2-c2nc(-c3cccnc3)no2)cc1 | >57 | >76.9 | 1.6%
NC(N)=N/N=C\c1ccc(C2CCNCC2)cc1 | nt | nt | 3.5%[11.4 µM]
COC(=O)[C@@H]1CCCN1C(=O)[C@@H](C)CO | nt | nt | 0.0%[11.4 µM]
O=C(c1ccc2c(c1)OCCCO2)c1cccs1 | nt | >76.9 | 12.6µM*
Nc1ncnc2c1nc(Sc1ccc(Cl)cc1)n2[C@@H]1O[C@H]2COP(=O)(O)O[C@@H]2[C@H]1O | nt | nt | 3.8%
SMILES | PK Bst | GBA activity | FLuc inh
COc1cc([C@H]2c3cc4c(cc3[C@@H](O[C@H]3O[C@H]5CO[C@@H](C)O[C@H]5[C@@H](O)[C@@H]3O)[C@@H]3COC(=O)[C@H]23)OCO4)cc(OC)c1O | nt | nt | 0.8%[25.5 µM]
Clc1ccc(OCCn2ccnc2)c2ccccc12 | nt | >76.9 | 0.8%
NC(=O)c1cc(-c2ccccc2)nc(N2CCOCC2)n1 | 4* | >76.9 | 1.9%
N#Cc1c(N)n(CCCN2CCOCC2)c2nc3ccccc3nc12 | >57 | ? | -0.2%
CCN1C(=O)[C@H]2[C@H]3[C@H](O)[C@H](O)C/C(=N/OCc4ccccc4)[C@@H]3CC[C@@H]2C1=O | nt | nt | -0.3%[11.4 µM]
CN1CCN(c2ncc3nc(-c4cccc(C#N)c4)c(=O)n(C[C@H]4CCCO4)c3n2)CC1 | nt | nt | 1.4%[11.4 µM]
COc1ccc(OC)c2[nH]c(=O)c(CCNC(=O)C(C)C)cc12 | nt | nt | -0.1%
O=C(Nc1ccc2c(c1)nc1n2CCSC1)c1ccccc1 | ? | nt | 10µM*
CCCCNc1ncnc2c1cnn2-c1ccccc1 | nt | nt | 12.6µM*
N#CC(C#N)=c1ccc2c(c1)N1C3=C(CCCC3)CC3CCCCC31N=2 (stereo not given) | nt | nt | -0.7%
Nc1nc(N2CCOCC2)nc2ccccc12 | nt | nt | -0.8%
N#Cc1nc(Cc2cccc3ccccc23)oc1NCCCn1ccnc1 | ? | 12.8* | -1.9%
CCCCOC(=O)c1ccc(Nc2ncnc3nc[nH]c23)cc1 | nt | nt | 0.9%
Nc1c(C(=O)NCC2CCCO2)c2nc3ccccc3nc2n1-c1ccccc1 (stereo not given) | >57 | >76.9 | 2.1%
COc1ccccc1-c1nc(C#N)c(N2CCC(Cc3ccccc3)CC2)o1 | >57 | >76.9 | 3.7%
CC(C)NC[C@@H](O)c1ccc(O)c2ncccc12 | nt | nt | -1.2%[11.4 µM]
CCSc1nnc(C)n1-c1ccc(C(=O)O)cc1 | 6.59* | >76.9 | -0.6%
CC(C)Cc1cc(-c2ccco2)c(C#N)c(N)n1 | nt | nt | -0.4%
CN(C)c1ccc(-c2nc(N3CCNCC3)c3ccccc3n2)cc1 | nt | nt | -6.1%[2.29 µM]
O=C(NC1=NCCS1)Nc1ccccc1 | i | >76.9 | 15.8µM*
Cc1nc2cc(NC(=O)N3c4ccccc4CC3C)ccc2n1C (stereo not given) | 9.47* | ? | 5.01µM*
CCCC(=O)Nc1cccc(-c2nc3cc(C)c(C)cc3o2)c1 | nt | nt | 7.94µM*
COc1ccc(OC)c2[nH]c(=O)c(CCNS(=O)(=O)c3ccc(C)cc3)cc12 | 2.29* | >76.9 | 4.0%
Cc1cc(=O)[nH]c(SC/C=C/c2ccccc2)n1 | >57 | >76.9 | -0.8%
C(=N\n1cnnc1)/c1ccc2c(c1)OCO2 | nt | nt | 2.1%

Assay outcomes from PubChem.
